Records with an inconclusive call do not appear. A number with no mark means an inactive call. Calls of active or inactive are those of the source. Calls follow the shape of the dose curve; as a rule, active = well fitted cell-killing curve with a large enough effect; inconclusive = small, poorly fitted or top-dose-only effect, or effect the other way; inactive = no such curve, though single readings can be large or run the other way.
test: qHTS of pediatric cancer cell lines to identify multiple opportunities for drug repurposing: Confirmatory screen for RD cells (AID 1347124); details: RD rhabdomyosarcoma cell viability; series mostly up to 45.9 µM; activity change, negative = cytotoxic: at the top concentration;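 also: cells exposed to compound for 48 h before viability readout; nearly all actives have a fitted effect of over 65% in size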
Source text: Drug repurposing or repositioning has been offered as a strategy for drug development in oncology programs. This approach has special potential for childhood cancers and other rare or orphan diseases, where the expected return on new drug development has been a disincentive to pharmaceuticals.
In this project we exploit the poly-pharmacology of drugs to discover new indications via phenotypic screening of a panel of 19 well-characterized cell lines derived from solid tumors seen in children and adolescents. The goal is to identify approved drugs with previously unrecognized anticancer properties that has the potential to reveal new mechanisms and biological processes involved in carcinogenesis or drug resistance. We employed a titration-based paradigm (quantitative high-throughput screening or qHTS), where all compounds were tested at multiple concentrations for their effect on cell viability. Concentration-response curves (CRCs) were derived directly from the primary screen, and both potency and efficacy values were used to identify compounds with robust bioactivity profiles. We screened the NIH Chemical Genomics Center (NCGC) Pharmaceutical Collection (NPC) and Mechanism Interrogation Plate (MIPE) small molecule collections of approved and investigational compounds against these cell lines; and measured metabolically active cells after 48 hours of compound treatment as a proxy for cell viability.
Assay Submitter: Nathalia J. Martinez, National Center for Advancing Translational Sciences, National Institutes of Health, Rockville, MD, USA; email: natalia.martinez@nih.gov
[1] Shen, M et al. Quantitative high-throughput phenotypic screening of pediatric cancer cell lines identifies multiple opportunities for drug repurposing. Oncotarget 2017 Dec 19;9(4):4758-4772. PMID 29435139.
The cells were obtained from University of North Carolina (UNC), Pediatric Preclinical Testing Program (PPT), and Coriell Institute (CI).
qHTS cell viability assay:
Cells were assayed in growth media at a density of 500-1,000 cells/well. Five microliters of cells were dispensed into 1,536-well, white, solid-bottom, TC-treated plates (Greiner Bio One) using a multidrop dispenser and incubated at 37 degrees C, 5% CO2, under a humidified atmosphere for 5 hours. Twenty-three nanoliters of compounds and controls (neutral control DMSO or positive control bortezomib at final concentration of 2.3 µM) were subsequently transferred by Kalypsys pintool. For primary screens, the MIPE collection was tested at 11-point dilutions (final concentrations range from 0.78 nM to 46 µM) and the NPC collection at 8-point dilutions (final concentrations range from 0.59 nM to 46 µM). Compounds tested in follow-up screens were assayed at 11-point dilutions. Cells were incubated for 48 hours, followed by addition of 3 µL of CellTiter-Glo (Promega). After a 15 min incubation at room temperature, samples were analyzed for luminescence intensity using a ViewLux High-throughput CCD imager equipped with clear filters.
% is scaled to controls: 0 for no effect and ±100 for the full control effect; potency is read from the fitted curve at half-maximal effect.

| SMILES | activity change, negative = cytotoxic | Potency |
| --- | --- | --- |
| COc1nc(N)nc2c1ncn2[C@@H]1O[C@H](CO)[C@@H](O)[C@@H]1O | 13.1% |  |
| COc1ccc(C(=O)CC(=O)c2ccc(C(C)(C)C)cc2)cc1 | 9.15% |  |
| Nc1nc(F)nc2c1ncn2[C@@H]1O[C@H](CO)[C@@H](O)[C@@H]1O |  | 1.65 µM (active) |
| CNNCc1ccc(C(=O)NC(C)C)cc1 | 19.2% |  |
| CCC(=O)O[C@]1(C(=O)CCl)[C@@H](C)C[C@H]2[C@@H]3CCC4=CC(=O)C=C[C@]4(C)[C@@]3(F)[C@@H](O)C[C@@]21C | 8.77% |  |
| CC(C)NCC(O)c1ccc(NS(C)(=O)=O)cc1 (stereo not given) | 10.4% |  |
| O=C(NCC1CN(c2ccc(N3CCOCC3=O)cc2)C(=O)O1)c1ccc(Cl)s1 (stereo not given) | 12.8% |  |
| CC(C)(C)C(=O)OCOP(=O)(COCCn1cnc2c(N)ncnc21)OCOC(=O)C(C)(C)C | -11.5% |  |
| COc1cc([C@@H]2c3cc4c(cc3[C@H](O)[C@H]3COC(=O)[C@H]23)OCO4)cc(OC)c1OC |  | 0.0414 µM (active) |
| COc1cc2nc(N3CCCN(C)CC3)nc(NC3CCN(Cc4ccccc4)CC3)c2cc1OC |  | 0.657 µM (active) |
| COC(=O)Nc1nc2ccc(Sc3ccccc3)cc2[nH]1 |  | 2.08 µM (active) |
| CC(C(=O)O)c1ccc2c(c1)CC(=O)c1ccccc1S2 (stereo not given) | -8.93% |  |
| CNS(=O)(=O)CCc1ccc2[nH]cc(C3CCN(C)CC3)c2c1 | 1.2% |  |
| Nc1nc(N)nc(-c2cc(Cl)ccc2Cl)n1 | 9.71% [at 97.2 µM] |  |
| CC1CC2C3CCC4=CC(=O)C=C[C@]4(C)[C@@]3(F)[C@@H](O)C[C@]2(C)[C@@]1(O)C(=O)CO (stereo not given in full) | 7.57% |  |
| CN(C)c1ccc(C(=C2C=CC(=[N+](C)C)C=C2)c2ccc(N(C)C)cc2)cc1 |  | 0.928 µM (active) |
| CC(C)(C#N)c1cc(Cn2cncn2)cc(C(C)(C)C#N)c1 | 8.27% |  |
| C[C@@H](CN1CC(=O)NC(=O)C1)N1CC(=O)NC(=O)C1 | 6.38% |  |
| CS(=O)(=O)c1ccc([C@@H](O)[C@@H](CO)NC(=O)C(Cl)Cl)cc1 | 18.7% |  |
| O=NN(CCCl)C(=O)NC1CCCCC1 | 9.91% |  |
| Oc1c(Cl)cc(Cl)c2cccnc12 |  | 13.1 µM (active) |
| CCOC(=O)[C@H](CCc1ccccc1)N[C@H]1CS[C@H](c2cccs2)CN(CC(=O)O)C1=O | 7.75% |  |
| Cc1cccc(N(C)C(=S)Oc2ccc3ccccc3c2)c1 | 14.4% |  |
| Cn1nnc2c(C(N)=O)ncn2c1=O | 9.28% |  |
| CCCCOc1ccc(CC(=O)NO)cc1 | -16.9% |  |
| S=P(N1CC1)(N1CC1)N1CC1 | 6.78% |  |
| CCOC(=O)c1ccc(C#Cc2ccc3c(c2)C(C)(C)CCS3)nc1 | 8.34% |  |
| NC(=O)c1cccnc1 | 2.96% |  |
| Nc1[nH]c(=O)ncc1F | 8.36% |  |
| COC(=O)Nc1nc2ccc(S(=O)c3ccccc3)cc2[nH]1 (stereo not given) |  | 2.61 µM (active) |

Reference: PubChem BioAssay (NCATS)
